From PubChem BioAssay AID2315 (National Center for Advancing Translational Sciences (NCATS), 2010)
In all, about 290,000 compounds went through this assay and about 27,000 (9.3%) were called active. Shown is part of a subset that was picked to be rich in actives. Unmarked numbers belong to inactive results. No stated cut-off is given here; in the data, active means inhibition mostly above about 28% (no sharp cut-off); inactive means mostly below about 43%.

Assay: A qHTS for Small Molecule Inhibitors of Shiga Toxin; further: 0% is about no effect
Settings: Vero cells, Shiga toxin protein synthesis inhibition reporter; at 38.7 µM, active compounds read high

Which inhibition does the source give for `COc1ccc(/C=N/n2nnnc2N)cc1OC` here?
Its inhibition is -3.85%.

For `CCN1CCN(C(=O)CSc2ccc(C)cc2)CC1`, which inhibition is on record?
Its inhibition is 52.4%.

Which inhibition does the source give for `Clc1nc(NC2CCCC2)nc(N2CCOCC2)n1` here?
The inhibition was 5.65%.

Which inhibition does the source give for `Cc1nn2cc(-c3ccc(Cl)cc3)cnc2c1Br` here?
The inhibition was 38.8% (active).

Which inhibition does the source give for `NC(=S)N/N=C/c1ccc([N+](=O)[O-])cc1` here?
The inhibition was 4.32%.

For `Cc1[nH]n(-c2cccc(Cl)c2)c(=O)c1-c1ccc(Cl)cc1`, which inhibition is on record?
The inhibition was 34.8%.

For `CCc1ccc(OC(C)C(=O)Nc2ccc(S(=O)(=O)Nc3cc(C)on3)cc2)cc1` (stereo not given), which inhibition is on record?
Its inhibition is -9.78%.

Which inhibition does the source give for `O=C(NC1CC1)c1ccc(-c2ccccc2)cc1` here?
Its inhibition is 97.2% (active).

Which inhibition does the source give for `Cc1sc2ncn(CC(=O)NCCCC(=O)NCc3ccc(F)cc3)c(=O)c2c1C` here?
The inhibition was -6.98%.

Which inhibition does the source give for `CC(C)CNC(=O)COC(=O)/C=C/c1ccco1` here?
Its inhibition is -5.59%.

With `COc1ccc(N=Nc2ccc(O)c(P(=O)(c3ccccc3)c3ccccc3)c2)cc1` as the compound, how does the inhibition read?
Its inhibition is -5.57%.

Which inhibition does the source give for `COc1ccc(Nc2nc(=O)[nH]nc2C)cc1` here?
The inhibition was 16.1%.

For `CN(C(=O)CSc1nncc2ccccc12)C1CCCCC1`, which inhibition is on record?
Its inhibition is 69.8% (active).

Which inhibition does the source give for `CCCOC(=O)c1cc2ccccc2oc1=O` here?
The inhibition was 18.4%.

With `CCC(=O)Nc1ccc(C(=O)Nc2cc(C)on2)cc1` as the compound, how does the inhibition read?
The inhibition was 37.1%.

With `O=C(CCN1c2ccccc2Sc2ccccc21)Nc1ccccc1` as the compound, how does the inhibition read?
Its inhibition is -1.29%.

Which inhibition does the source give for `Cc1cccc(C(=O)Nc2ccc(C(=O)/C=C/c3cccs3)cc2)c1` here?
Its inhibition is 99.7% (active).

With `N#C/C(=C1/CCCN1)c1ccccn1` as the compound, how does the inhibition read?
Its inhibition is -5.25%.

With `Cc1ccc(NC(=O)CN(C)C(=O)COC(=O)C(C)(C)Oc2ccc(Cl)cc2)cc1` as the compound, how does the inhibition read?
Its inhibition is -9.8%.

For `COc1ccc(C2Nc3ccccc3C(=O)N2Cc2ccccc2)cc1Cn1nnc2ccccc21` (stereo not given), which inhibition is on record?
The inhibition was -22.2%.

With `CCOc1ccc(CCNC(=O)Nc2ccccc2)cc1OCC` as the compound, how does the inhibition read?
The inhibition was 7.13%.

For `Cc1ccc(S(=O)(=O)Nc2nc(C)cc(N/N=C/c3ccc(O)cc3)n2)cc1`, which inhibition is on record?
The inhibition was 9.39%.

Which inhibition does the source give for `CC(C)C[C@@H](CO)N1CCN(Cc2ccc(O)cc2)CCC1=O` here?
Its inhibition is 7.05%.

For `COc1ccc(CCNc2nc(C)cc(C)n2)cc1OC`, which inhibition is on record?
Its inhibition is 23.6%.

For `Cc1ccc(N(Cc2cc(=O)[nH]c3ccccc23)C(=O)CCl)cc1`, which inhibition is on record?
The inhibition was -5.41%.

With `Cc1ccc2c(c1)N(CC(=O)NCCCN1CCCCC1)C(=O)c1cccnc1O2` as the compound, how does the inhibition read?
The inhibition was 2.73%.

For `NNC(=O)c1ccc(Cl)cc1Cl`, which inhibition is on record?
The inhibition was 16.2%.

For `Cc1cc(C)c(NC(=O)CN2CCCCCC2)c(C)c1`, which inhibition is on record?
Its inhibition is 83.4% (active).

With `CCOc1ccc(C(=O)NC(=S)Nc2ccc(NC(=O)C(C)C)cc2)cc1[N+](=O)[O-]` as the compound, how does the inhibition read?
The inhibition was -4.8%.

For `COc1ccccc1/C=N\Nc1cc(C)nc(-n2nc(C)cc2C)n1`, which inhibition is on record?
Its inhibition is -8.59%.

For `Cc1cc(C(=O)CSc2nc(N)cc(=O)[nH]2)c(C)n1-c1cccc(F)c1`, which inhibition is on record?
The inhibition was 3.21%.

For `O=[N+]([O-])c1cccc(/C([O-])=C(/C(=S)Nc2ccccc2F)[n+]2ccccc2)c1`, which inhibition is on record?
The inhibition was 83.4% (active).

With `COc1ccc(CCNC(=O)CSc2nnc(CNC(=O)c3cccs3)o2)cc1OC` as the compound, how does the inhibition read?
Its inhibition is -18.8%.

For `COc1cc(OC)cc(C(=O)Nc2nnc(SCC(=O)NCC3CCCO3)s2)c1` (stereo not given), which inhibition is on record?
The inhibition was 4.36%.

For `O=C(Cn1cc(C(=O)C2CC2)c2ccccc21)Nc1ccccc1Cl`, which inhibition is on record?
The inhibition was -2.68%.

Which inhibition does the source give for `CN(C(=O)CN1C(=O)CCSc2ccc(S(=O)(=O)N3CCCC3)cc21)c1ccccc1` here?
The inhibition was -7.94%.

With `CC1=C(C(N)=O)C(c2ccc(F)cc2)n2nc(CCCO)nc2N1` (stereo not given) as the compound, how does the inhibition read?
Its inhibition is -5.77%.

With `Cc1cccc(NC(=S)N2CCCC(c3nc4ccccc4[nH]3)C2)c1` (stereo not given) as the compound, how does the inhibition read?
Its inhibition is -11.2%.

With `O=C(c1cc(COc2c(F)cccc2F)on1)N1CCSCC1` as the compound, how does the inhibition read?
The inhibition was 100% (active).

Which inhibition does the source give for `COc1ccc(CC(NC(C)=O)C(=O)NC2CCN(C(=O)c3ccc(Cl)cc3)CC2)cc1` (stereo not given) here?
Its inhibition is -3.77%.

With `Cc1ccc(S(=O)(=O)NCCSC(C)(C)C)cc1` as the compound, how does the inhibition read?
Its inhibition is -15.2%.

With `COC(=O)c1cc(NC(=O)c2ccco2)ccc1N1CCOCC1` as the compound, how does the inhibition read?
Its inhibition is -9.27%.

Which inhibition does the source give for `C=C(C)CSc1nnc(-c2ccc(C)cc2)n1N` here?
The inhibition was 130% (active).

With `CCCNC(=O)c1cnc(-c2ccccc2)nc1-c1ccccc1` as the compound, how does the inhibition read?
The inhibition was -8.32%.

With `CSc1nnc2ccc(-c3ccc(C)cc3)nn12` as the compound, how does the inhibition read?
The inhibition was 5.52%.

For `CN(C)S(=O)(=O)c1ccc(N2CCCC2)c(C(=O)Nc2cccc(F)c2)c1`, which inhibition is on record?
Its inhibition is -10.4%.

Which inhibition does the source give for `CCc1ccc(/C=C2\SC(N3CCOCC3)=NC2=O)cc1` here?
Its inhibition is 42.9%.

Which inhibition does the source give for `COc1ccc(NC(=O)CNC(=O)Cc2ccccc2)cc1OC` here?
Its inhibition is 3.87%.

With `O=C(CCN1C(=O)[C@@H]2Cc3ccccc3CN2C1=O)NCCc1ccccc1` as the compound, how does the inhibition read?
Its inhibition is -8.8%.

For `O=C(Nc1ccon1)c1sc2ccccc2c1Cl`, which inhibition is on record?
Its inhibition is 88% (active).

For `COc1ccc(NC(=O)CN2C(=O)COc3ccc(S(=O)(=O)N4CCOCC4)cc32)cc1`, which inhibition is on record?
Its inhibition is -3.8%.

With `CN(C)Cc1c(C(=O)N/N=C/c2ccccc2OCc2ccc(F)cc2)nnn1-c1nonc1N` as the compound, how does the inhibition read?
The inhibition was -7.12%.

Which inhibition does the source give for `COc1nc(-c2ccc(Cl)cc2)ccc1-c1noc(-c2cccs2)n1` here?
The inhibition was -10.5%.

With `COc1ccc(-c2cn3cccnc3n2)cc1` as the compound, how does the inhibition read?
Its inhibition is 50.1% (active).

Which inhibition does the source give for `CC(C)CNC(=O)C(=O)NCC(c1ccc2c(c1)OCO2)N1CCOCC1` (stereo not given) here?
Its inhibition is -7.49%.

With `Cn1c(=O)n(C)c2cc(C(=O)Nc3ccc4c(c3)OCO4)ccc21` as the compound, how does the inhibition read?
The inhibition was 33.6% (active).

With `COc1ccc(N(CCC#N)S(=O)(=O)c2ccc(Cl)cc2)cc1` as the compound, how does the inhibition read?
The inhibition was 42.6% (active).

For `Cc1sc2nc(SCC(N)=O)n(C)c(=O)c2c1C`, which inhibition is on record?
Its inhibition is 8.03%.

For `COc1ccccc1N1CC(C(=O)Nc2nnc(SCC(=O)NCC3CCCO3)s2)CC1=O` (stereo not given), which inhibition is on record?
The inhibition was -8.54%.

Which inhibition does the source give for `CC(=O)Oc1ccc(C(=O)Nc2nccs2)cc1` here?
Its inhibition is 45.7% (active).

For `Cc1ccc(NC(=O)CCN2C(=O)c3ccccc3C2=O)cc1C`, which inhibition is on record?
The inhibition was 7.31%.

For `COc1ccc(S(=O)(=O)N/N=C\c2ccc(OC)c(COc3ccc(C)cc3[N+](=O)[O-])c2)cc1`, which inhibition is on record?
The inhibition was -12.5%.

With `CN(c1ccc(C(=O)NCCC2=CCCCC2)cc1)S(C)(=O)=O` as the compound, how does the inhibition read?
The inhibition was 89.4% (active).

For `CCOC(=O)c1ccc(-n2c(CCC(=O)O)ccc2-c2ccccc2)cc1`, which inhibition is on record?
The inhibition was 1.31%.

For `C=CCC1=C/C(=C\c2c(N)n3nc(CC(=O)N4CCOCC4)sc3nc2=O)C=C(OC)C1=O`, which inhibition is on record?
Its inhibition is -1.44%.

For `O=C1c2ccccc2C(=O)N1CCCc1nc(-c2ccccc2)no1`, which inhibition is on record?
Its inhibition is 8.99%.

For `CC(CCc1ccc(O)cc1)NCc1ccc(Cl)cc1Cl` (stereo not given), which inhibition is on record?
The inhibition was -4.82%.

For `O=C(COC(=O)Cn1cnc2ccccc21)Nc1cccc2c1C(=O)c1ccccc1C2=O`, which inhibition is on record?
Its inhibition is -13.5%.

Which inhibition does the source give for `O=C(c1cccc(Cl)c1)N1CCN(Cc2ccccc2)CC1` here?
Its inhibition is -19.8%.

Which inhibition does the source give for `O=C(/C=C\c1ccc2c(c1)OCO2)NC1(C(=O)Nc2ccc3c(c2)OCCO3)CCCCC1` here?
Its inhibition is -4.85%.

With `COc1ccc(CNC(=O)C2CCN(S(=O)(=O)c3ccc(SC)cc3)CC2)cc1` as the compound, how does the inhibition read?
Its inhibition is -9.94%.

With `CCOC(=O)c1c(-c2ccccc2)csc1NC(=S)NC(=O)c1ccccc1` as the compound, how does the inhibition read?
The inhibition was -2.96%.

For `CCC(C)N(C)C1CCN(C(=S)Nc2ccc(OC)cc2)CC1` (stereo not given), which inhibition is on record?
The inhibition was -9.08%.

Which inhibition does the source give for `Cc1ccc(NC(=O)c2cc(-c3ccccc3O)n[nH]2)cc1C` here?
The inhibition was 40.6%.

For `O=C(Cc1cc(=O)[nH][nH]1)N/N=C/c1ccccc1[N+](=O)[O-]`, which inhibition is on record?
Its inhibition is 13.6%.

With `COc1ccc(C(=O)NC(=S)N2CCCCC2c2cccnc2)cc1OC` (stereo not given) as the compound, how does the inhibition read?
Its inhibition is -4.75%.

Which inhibition does the source give for `CC(=O)NS(=O)(=O)c1ccc(N/C(N)=N/c2nc(C)cc(C)n2)cc1` here?
Its inhibition is 4.41%.

Which inhibition does the source give for `CCN1CCC(=NNC(=O)c2ccc(C)c([N+](=O)[O-])c2)CC1` here?
Its inhibition is 14.2%.

With `Cc1ccc(CNC(=O)Cc2cn(C)c3ccccc23)cc1` as the compound, how does the inhibition read?
The inhibition was 12.6%.

Which inhibition does the source give for `O=C1CCN(Cc2ccc([N+](=O)[O-])cc2)CCN1[C@H](CO)Cc1ccccc1` here?
The inhibition was -0.762%.

Which inhibition does the source give for `COc1cc(C2C(C(=O)c3ccco3)=C(O)C(=O)N2c2cc(C)on2)ccc1OCc1ccccc1` (stereo not given) here?
The inhibition was -4.72%.

For `Cc1cccc2nc(CNc3ccc(F)cc3)cn12`, which inhibition is on record?
The inhibition was 66.5% (active).

Which inhibition does the source give for `O=C(NCCCc1ccccc1)C1CCC(=O)N(CCc2ccc(Cl)cc2)C1` (stereo not given) here?
The inhibition was 35.2% (active).

With `COc1ccc(C2Nc3ccccc3C(=O)N2c2ccc(Cl)cc2)cc1Cn1cc([N+](=O)[O-])cn1` (stereo not given) as the compound, how does the inhibition read?
The inhibition was 115% (active).

For `Cc1ccsc1C(=O)N/N=C/c1ccc([N+](=O)[O-])cc1`, which inhibition is on record?
The inhibition was 64% (active).

Which inhibition does the source give for `Cc1nc(-c2ccc([N+](=O)[O-])cc2)c(-c2ccccc2)o1` here?
The inhibition was -2.19%.

With `N#C/C(=C/c1ccc(-c2ccccc2[N+](=O)[O-])o1)C(=O)NCCN1CCCCC1` as the compound, how does the inhibition read?
Its inhibition is 6.58%.

For `O=C1Nc2ccccc2C12Nc1ccccc1S2` (stereo not given), which inhibition is on record?
The inhibition was 103% (active).

Which inhibition does the source give for `Cn1c(NC(=O)c2ccccc2)nc2ccccc21` here?
The inhibition was 43.5% (active).

Which inhibition does the source give for `Cc1ccc(NC(=O)COc2ccc(/C=C3/NC(=O)NC3=O)cc2)cc1` here?
The inhibition was 8.39%.

With `Cc1cc(C)cc(NC(=O)NC2CCCCCCC2)c1` as the compound, how does the inhibition read?
Its inhibition is 14.2%.

With `Cc1ccc(-c2nc(CS(=O)(=O)CC(=O)NCc3ccc4c(c3)OCO4)c(C)o2)cc1` as the compound, how does the inhibition read?
Its inhibition is -3.19%.

Which inhibition does the source give for `COC(=O)C1(CCSC)NC(c2ccc(OC)cc2OC)C2C(=O)N(c3cccc(C(C)=O)c3)C(=O)C21` (stereo not given) here?
Its inhibition is -5.19%.

For `COc1ccccc1N(CC(=O)N/N=C(\C)c1ccccc1O)S(=O)(=O)c1ccc(C)cc1`, which inhibition is on record?
Its inhibition is -3.24%.

With `Nc1ccc(Nc2ccccc2)cc1` as the compound, how does the inhibition read?
Its inhibition is -17%.
